# Screening data deposited in PubChem BioAssay by National Center for Advancing Translational Sciences (NCATS).
# An excerpt weighted towards active compounds, which were near 3.1% of everything screened.
# Vif-APOBEC3F blk: Vif-A3F binding inhibition. HeLa A3F-eYFP + Vif (tagged APOBEC3F with the HIV-1 protein that degrades it), YFP fluorescence increase. Potency, µM (doses to about 46.1 µM), for inactives: at the top dose activity, negative = active. hit rate 0.2% among 390,000; note: potency is the fitted concentration of half-maximal effect; % of control where 0% means no effect; nearly all actives have a fitted effect of over 65% in size
#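 HeLa cells stably expressing A3F-eYFP plus Vif, plated and incubated overnight at 37 deg C, then exposed to compounds overnight at 37 deg C. Blocked degradation read as raised yellow fluorescence (Ex 488/Em 500-530).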
# TSHR antagonist: blocks TSH signaling through the human TSH receptor | P16473 | TSHR-expressing cells, TSH-stimulated cAMP HTRF, 2 h; hits give low values | activity change, negative = inhibition, % at 11.5 µM | hit rate 0.2% among 330,000;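 active = activity change below a set negative limit, meaning inhibition stronger than a set level, cut at about -70% in these data; inconclusive = activity change between two set negative limits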; note: % is set by controls: 0 for no effect and ±100 for the full control effect
#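 TSHR-expressing cells were treated with compounds, then stimulated with TSH at EC80 (4nM final) for 2 hours at 37 deg C. Cellular cAMP was measured by HTRF competition between lysate cAMP and cAMP-d2 for a cryptate-labelled anti-cAMP antibody.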
# VDR inh: blocks the human vitamin D receptor. P11473. VDR-SRC2-3 peptide fluorescence polarization, 2 h. Potency, µM, for inactives: max response, negative = inhibition, most hits filed as inhibitors. hit rate 0.93% among 400,000. AID 504847; note: potency is the fitted concentration of half-maximal effect; % is set by controls: 0 for no effect and ±100 for the full control effect
#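 Fluorescence polarization assay measuring small-molecule disruption of VDR binding to the coregulator peptide SRC2-3. Compounds were pin-transferred (23 nl) into the reagent mix and incubated 2 h at room temperature before reading.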
# Vif-A3G inh: blocks the Vif interaction with human APOBEC3G; Q9HC16; Potency, µM (doses to about 46.1 µM), without a hit: at the top dose activity, negative = active, usual class: inhibitors; HeLa A3G-eYFP + Vif (tagged APOBEC3G with the HIV-1 protein that degrades it), YFP fluorescence, overnight; AID 602310; hit rate 0.076% among 410,000; note: potency is the fitted concentration of half-maximal effect; % is set by controls: 0 for no effect and ±100 for the full control effect; nearly all actives have a fitted effect of over 60% in size
#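 HeLa cells stably expressing Vif and C-terminally eYFP-tagged A3G, seeded overnight at 37 deg C, then exposed to compound by pintool overnight at 37 deg C. Rise in yellow fluorescence (Ex 488/Em 500-530, Acumen) marks blocked Vif-driven A3G degradation.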
# PLK1 PBD block: PLK1 (human) polo-box domain binding inhibition. Plk1 PBD binding of FITC phosphopeptide, fluorescence polarization. hit rate 2.8% among 360,000. Potency, µM, without a hit: max response, negative = inhibition, usual class: inhibitors; note: potency is the fitted concentration of half-maximal effect; series mostly up to about 57 µM; % is set by controls: 0 for no effect and ±100 for the full control effect; nearly all actives have a fitted effect of over 65% in size
# Target sequence (P53350 whole entry, looked up, the tested form may be a part): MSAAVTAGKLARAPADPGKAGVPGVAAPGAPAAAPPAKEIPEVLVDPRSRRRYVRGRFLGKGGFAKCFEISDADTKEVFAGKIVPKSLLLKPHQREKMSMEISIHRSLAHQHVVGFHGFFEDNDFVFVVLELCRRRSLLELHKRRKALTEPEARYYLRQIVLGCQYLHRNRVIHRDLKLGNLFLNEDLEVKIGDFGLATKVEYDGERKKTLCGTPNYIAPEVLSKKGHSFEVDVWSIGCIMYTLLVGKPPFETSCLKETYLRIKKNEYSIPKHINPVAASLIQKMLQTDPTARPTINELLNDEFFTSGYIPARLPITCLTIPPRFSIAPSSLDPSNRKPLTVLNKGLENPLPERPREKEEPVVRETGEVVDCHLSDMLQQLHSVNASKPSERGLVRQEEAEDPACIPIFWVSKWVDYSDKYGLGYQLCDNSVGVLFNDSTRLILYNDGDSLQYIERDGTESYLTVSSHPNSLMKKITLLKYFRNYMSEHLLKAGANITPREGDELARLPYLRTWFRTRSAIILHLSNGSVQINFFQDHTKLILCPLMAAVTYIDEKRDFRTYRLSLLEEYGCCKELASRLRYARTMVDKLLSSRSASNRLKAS
# An asterisk follows results filed as active; ? = inconclusive; . = no result given. Unless noted, calls come from the whole dose curve; as a rule, active = well fitted curve in the direction sought with a large enough effect; inconclusive = small, poorly fitted or top-dose-only effect, or another doubt; inactive = no such curve, though single readings can be large; an effect the other way counts as inactive or inconclusive.
SMILES,Vif-APOBEC3F blk,TSHR antagonist,VDR inh,Vif-A3G inh,PLK1 PBD block
Cc1ccc(N2C(=O)C3CCCN3C2=S)cc1 (stereo not given),13%,-5,14%,-4%,13µM*
COc1ccc2c(c1)CCc1cnoc1-2,4%,.,-14%,3%,-3%
CSCC[C@H](NC(=O)N1CCn2c1nc1ccccc12)C(=O)NCc1ccccc1,-13%,-4,-11%,0%,-20%
Nc1ccccc1S(=O)(=O)Nc1cccc2cccnc12,.,.,-6%,.,.
FC(F)(F)c1cc(-c2ccccc2)nc(N2CCCCCC2)n1,-8%,0,-8%,-4%,5%
COc1ccc(NC(=O)CSc2n[nH]c(N)n2)cc1OC,1%,30,0%,2%,-4%
O=C1c2cccc3c([N+](=O)[O-])ccc(c23)C(=O)N1c1ccccn1,13µM*,58,-15%,12%,?
CCCCc1ccc(NC(=S)NCc2cccc(OC)c2)cc1,0%,-13,8%,1%,-27%
CCOC(=O)c1cc(-c2ccc(F)cc2)n(CCC(=O)NC2CCCCC2)c1C,3%,.,-5%,3%,.
CCC1CC=CC2C1C(=O)N(Cc1ccccc1)C2c1ccc2ccccc2c1 (stereo not given),.,.,-16%,2%,.
S=C(Nc1cc(Cl)ccc1Cl)Nn1cnnc1,7%,0,79µM*,3%,21µM*
COC1=CC(=O)C(O)=C(CCCCCCC/C=C/CCCCCCCC2=C(O)C(=O)C=C(OC)C2=O)C1=O,-2%,.,45µM*,4%,19µM*
CC(C)CCN1C(=O)c2ccc(C(=O)Nc3ccccc3C(=O)O)cc2C1=O,10%,-23,-16%,-2%,-23%
CCc1ccc(NC(=S)Nc2cc(C(=O)O)ccc2N2CC3CC(C2)c2cccc(=O)n2C3)cc1 (stereo not given),0%,39,?,-4%,-21%
CCCCN1C(=O)/C(=C2/Sc3ccccc3N2C)S/C1=N\c1ncn[nH]1,22µM*,16,-11%,-9%,5%
CC(C)[C@H](CO)Nc1nc(Nc2cccc(Cl)c2)c2ncn(C(C)C)c2n1,.,.,2%,.,.
CC1CCCN(C(=O)CCS(=O)(=O)c2ccc3c(c2)n(C)c(=O)c(=O)n3C)C1 (stereo not given),-7%,-8,-12%,0%,-13%
CNc1ncnc2c1ncn2[C@H]1C[C@H](OP(=O)(O)O)[C@H](COP(=O)(O)O)O1,.,.,2%,.,.
O=C(COC(=O)c1ccccc1)Nc1ncc([N+](=O)[O-])s1,-14%,-26,-25%,-4%,21µM*
C=CCSc1nc2c(c(=O)[nH]c(=O)n2C)n1CC,-6%,7,-16%,-3%,24µM*
CC(C)(C)C(=O)Nc1nc2c(s1)COc1ccccc1-2,10%,-15,?,-12%,-18%
Cc1noc(C)c1CSc1nc2ccccc2n1CCc1ccccc1,-4%,-17,79µM*,-8%,?
COC(=O)CSc1nc(C)cc(C)n1,-6%,1,?,0%,7.5µM*
NC(=O)c1ccc(NC(=O)CSC(=O)c2ccccc2)cc1,0%,17,?,1%,27µM*
CC(OC(=O)c1ccc2c(c1)NC(=O)CS2)C(=O)c1ccc(F)cc1 (stereo not given),-9%,-11,2%,-5%,1%
SMILES,Vif-APOBEC3F blk,TSHR antagonist,VDR inh,Vif-A3G inh,PLK1 PBD block
O=C(Nc1cccc2cccnc12)OC(Cl)(Cl)Cl,.,.,10%,0%,.
Cc1cc(-c2ccc(S(=O)(=O)N3CCN(c4ccc(Cl)cc4)CC3)s2)on1,-18%,.,-1%,-2%,.
CC(=O)c1ccc(N2CCN(C(=O)c3cc4ccc5cccnc5c4[nH]3)CC2)cc1,-9%,.,7%,5%,.
CC(=O)Oc1ccc(N2C(=O)c3cccc4c([N+](=O)[O-])ccc(c34)C2=O)cc1,22µM*,-49,6%,?,-3%
Cc1nc(C)c(C(=O)Nc2ncc([N+](=O)[O-])s2)o1,10%,-3,?,0%,27µM*
Cc1cc(C)c(NC(=O)Cn2c(=O)n(-c3cccc(C(F)(F)F)c3)c(=O)c3c(C)c(C)sc32)c(C)c1,.,.,2%,.,.
CC(O)C#C[Si](C)(C)c1ccccc1 (stereo not given),.,.,-3%,.,.
CC(=O)Nc1ccc(SCCN2CCN(CC(C)C)CCC2=O)cc1,.,.,50µM*,0%,.
CC1=C(C(=O)N2CCN(c3cccc(C)c3C)CC2)C2(CCCCC2)OC1=O,.,.,4%,.,.
O=C(O)c1ccc(N2CC3CC(C2)c2cccc(=O)n2C3)c(NC(=S)Nc2ccc(Br)cc2)c1 (stereo not given),-12%,8,?,8%,19µM*
COc1ccc(Cc2nc3ccc(C(=O)N(C)Cc4nccs4)cc3o2)cc1OC,-11%,-6,-16%,4%,30µM*
COC(=O)c1c(C(=O)OC)c(-c2ccc(Cl)cc2)n2c1CS(=O)(=O)C2,0%,-13,?,0%,4.2µM*
Cc1cc(C)cc(N(CC(=O)N2CCN(c3ccccc3)CC2)S(=O)(=O)c2c(C)noc2C)c1,6%,9,-22%,3%,24µM*
O=S(=O)(Cc1ccccc1)N=Nc1c(O)[nH]c2ccc(Br)cc12,-10%,-4,79µM*,-18%,?
COC(=O)CCSc1cc(NCCCOC(C)=O)c([N+](=O)[O-])c2nonc12,.,.,-27%,-28%,.
COc1cc(OC)cc(C(=O)NCCc2csc(-c3ccc(C(F)(F)F)cc3)n2)c1,3%,.,-10%,-1%,.
CC(C(=O)N1CCN(C=O)CC1)N1C(=O)c2ccccc2C1=O (stereo not given),2%,3,-15%,1%,19µM*
Cc1ccc(S(=O)(=O)Nc2ccccc2C(=O)Nc2nc(-c3ccc(F)cc3)cs2)cc1,6%,?,-21%,-7%,27µM*
CCOC(=O)c1cnc(-n2nc(C)cc2C)nc1NNc1nc(C)cc(C)n1,0%,0,-5%,1%,-13%
N#Cc1cccc(NC(=O)N2CC3(CCN(C(=O)c4ccco4)CC3)C2)c1,.,.,-5%,.,.
O=C1C2C3C=CC(CO)(O3)C2C(=O)N1c1ccccc1-c1ccccc1 (stereo not given),-12%,-73*,-100%,-20%,7.5µM*
Nc1ncnc2c1[nH]c(=S)n2C1OC(CO)C(O)C1O (stereo not given),.,.,-2%,3%,.
CCOc1ccc(S(=O)(=O)N(CC)CC)cc1NS(=O)(=O)c1ccc(F)c(F)c1F,-4%,6,71µM*,-5%,9.5µM*
COC1(NS(=O)(=O)c2ccc(Br)cc2)C(C)=CC(=O)C=C1C,-1%,3,9%,0%,6.7µM*
Cn1cccc1/C=C1\SC(=O)N(c2ccc(O)cc2)C1=O,25µM*,-3,-7%,?,4%
CNC(=O)c1c(NC(=O)c2ccco2)sc2c1CCC2,4%,-4,-2%,0%,-4%
NC(=O)CSc1nnc(Cc2ccc3c(c2)OCO3)n1C1CCCCC1,-11%,-5,-17%,0%,27µM*
